# Measured values: PubChem BioAssay (NCI)
# Compounds without any hit were thinned out: in the full panel of roughly 83,000, 20% have a hit.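 Interpretation: 100, growth as untreated; towards 0, rising growth inhibition; 0, no net growth; 0 to -100, cell death. Compounds scoring below 10 were considered active.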 Values without a mark were called inactive. The source made the active and inactive calls.
# Legend:
# Test in all cases: NCI-60 one-dose screen, 48 h (100 = growth as untreated, 0 = no growth, -100 = all killed)
# Conditions in all cases: 10 µM unless noted
# NCI-H23 lung = test system: NCI-H23 lung
# NCI-H322M lung = test system: NCI-H322M lung
# HOP-62 NSCLC = test system: HOP-62 NSCLC
# NCI-H460 lung = test system: NCI-H460 lung
# HOP-92 NSCLC = test system: HOP-92 NSCLC
# NCI-H522 lung = test system: NCI-H522 lung
# A549/ATCC NSCLC = test system: A549/ATCC NSCLC
# 786-0 renal = test system: 786-0 renal
# COLO 205 colon = test system: COLO 205 colon
# DU-145 prostate = test system: DU-145 prostate
# K-562 leukemia = test system: K-562 leukemia
# MALME-3M melanoma = test system: MALME-3M melanoma
# MDA-MB-231 breast = test system: MDA-MB-231 breast
# RXF 393 renal = test system: RXF 393 renal
# SF-268 CNS = test system: SF-268 CNS
# SF-295 CNS = test system: SF-295 CNS
# SF-539 CNS = test system: SF-539 CNS
# UACC-257 melanoma = test system: UACC-257 melanoma
# M14 melanoma = test system: M14 melanoma
# HCT-15 colon = test system: HCT-15 colon
Structure (SMILES),growth (NCI-H23 lung),growth (NCI-H322M lung),growth (HOP-62 NSCLC),growth (NCI-H460 lung),growth (HOP-92 NSCLC),growth (NCI-H522 lung),growth (A549/ATCC NSCLC),growth (786-0 renal),growth (COLO 205 colon),growth (DU-145 prostate),growth (K-562 leukemia),growth (MALME-3M melanoma),growth (MDA-MB-231 breast),growth (RXF 393 renal),growth (SF-268 CNS),growth (SF-295 CNS),growth (SF-539 CNS),growth (UACC-257 melanoma),growth (M14 melanoma),growth (HCT-15 colon)
CN1C(=O)N(C)C2Nn3c(s/c(=C4\C(=O)N(CCc5ccccc5)c5ccccc54)c3=O)=NC21 (stereo not given),72%,72.6%,75.9%,95.4%,93.2%,36.7%,55.6%,61.8%,60.1%,63%,34.9%,85.1%,80.5%,64.1%,60.9%,72%,48.4%,62.3%,57.3%,44.6%
NS(=O)(=O)c1ccc(CCN=C=S)cc1,32.7%,85.2%,101%,56.7%,23.4%,-69.8% (active),71.5%,20.8%,-36.7% (active),6.92% (active),5.24% (active),40.9%,15.6%,-36.3% (active),53.3%,105%,37.2%,24.7%,12.6%,0.368% (active)
CN(C)CCNc1cc(-c2ccccc2)nc2ccccc12,-32.9% (active),8.29% (active),-65.4% (active),0.75% (active),-68.6% (active),-90.6% (active),-53.8% (active),-79.2% (active),-73.7% (active),-62.1% (active),0.508% (active),-77.3% (active),-33.7% (active),-91.1% (active),-53.3% (active),-71.5% (active),-74.4% (active),-74.5% (active),-20.4% (active),6.92% (active)
COc1cc(/C=C2\CCC/C(=C\c3cc(CN4CCOCC4)c(O)c(OC)c3)C2=O)cc(CN2CCOCC2)c1O,21.4%,46.4%,46.6%,11.6%,36.8%,34.4%,35.8%,57.8%,45.2%,14.9%,15.3%,46.3%,26.2%,6.08% (active),42.3%,59.6%,32%,64.7%,36.7%,21.9%
c1ccc(CNc2nc(Nc3ccccc3)nc3ccccc23)cc1,64.6%,46.5%,-9% (active),48.2%,-2.52% (active),40.7%,29.6%,38.5%,75.1%,40.5%,33.6%,-7.75% (active),66.8%,2.83% (active),50.7%,-61.1% (active),40.2%,14.4%,55%,72.6%
O=C(NC1CCN(Cc2ccccc2)CC1)c1cc2nc(-c3ccc(Cl)s3)cc(C(F)(F)F)n2n1,90.8%,113%,70.7%,26.6%,51.9%,-31.9% (active),81.9%,102%,-48.6% (active),83.3%,5.49% (active),-84.1% (active),57.1%,94.8%,66.7%,-68.6% (active),2.96% (active),-65.5% (active),48.7%,94.7%
O=C(/C=C/c1cccc(Cl)c1)OCc1ccc2cc1OCC#C/C=C\C#CCO2,102%,91.1%,100%,104%,150%,83.2%,90.5%,100%,106%,119%,81.9%,99.7%,90.7%,101%,106%,109%,100%,88.8%,103%,102%
O=C(CN1C(=O)/C(=C\c2ccc(Cl)cc2)SC1=S)Nc1ncc(Cc2ccc(Cl)cc2)s1,100%,107%,105%,100%,101%,89.5%,108%,106%,110%,106%,105%,99.4%,104%,110%,97.4%,101%,94.3%,104%,102%,103%
CCCCCCn1c(=N)n(CC(O)COc2cccc(C)c2)c2ccccc21 (stereo not given),11%,-42.8% (active),-74.6% (active),-68.1% (active),-6.11% (active),-74.5% (active),-32.3% (active),-86.5% (active),-94.4% (active),-22.4% (active),-2.58% (active),-90.9% (active),-70.7% (active),-95.1% (active),-14.2% (active),-85.7% (active),-86.4% (active),-87.8% (active),-75.2% (active),-18.8% (active)
CN1C(=O)N(C)C2(c3ccccc3)OC(=S)NC12c1ccccc1 (stereo not given),99.3%,92%,90.1%,112%,101%,90.4%,87.5%,96.2%,107%,94.4%,92.3%,97%,110%,114%,88.9%,93.3%,92.5%,94.7%,95.7%,100%
Cc1ccc2nc(NC(=O)CSC(=S)N3CCN(c4ccccc4)CC3)sc2c1,83.7%,92.9%,105%,112%,82.6%,-81.8% (active),94.6%,103%,116%,112%,95.7%,105%,101%,108%,101%,104%,104%,108%,97.8%,97%
Cc1nc(Nc2ccccn2)sc1C(=O)/C=C/c1ccc(Cl)cc1,22.7%,32.1%,16.4%,3.86% (active),31.8%,-39.3% (active),17.2%,19.7%,-21.5% (active),6.68% (active),8.43% (active),50.3%,20.4%,20.2%,19.9%,4.33% (active),-8.91% (active),41.8%,11.6%,11.7%
COc1ccc(/C=c2\sc3n(c2=O)NC2C(N=3)N(C)C(=O)N2C)cc1 (stereo not given),96.6%,92%,101%,108%,100%,86.6%,99.8%,97.7%,102%,110%,89.3%,97.6%,96.8%,101%,93.5%,100%,95.5%,102%,96.5%,96.4%
O=S1(=O)N(Cc2ccccc2)[C@@H](Cc2ccccc2)C2O[C@H]2[C@H](Cc2ccccc2)N1Cc1ccccc1 (stereo not given in full),37.6%,84.9%,53.6%,9.31% (active),114%,49.3%,44.1%,40.6%,61.8%,34.3%,23.4%,67.8%,24.2%,45.2%,57.8%,38%,38.6%,39.1%,72.6%,26.1%
COc1ccc(N)c(-c2cc3c(c4c2[nH]c2ccc(OC)cc24)CCCC3)c1,91.2%,71.5%,70.4%,83.1%,72.2%,57.1%,64.1%,78.3%,102%,83.7%,76.8%,108%,77.6%,87.1%,73.8%,88.8%,98%,67.9%,78.5%,58.6%
